Laboratory results published in PubChem BioAssay AID504444 (National Center for Advancing Translational Sciences (NCATS), 2011).
About 7,500 (2.1%) of roughly 360,000 compounds were called active. Roughly 20% stayed inconclusive and do not appear here. This excerpt belongs to a sample that is enriched for actives. A number with no mark means an inactive call. Calls come from the whole dose curve; as a rule, active = well fitted inhibition curve with a large enough effect; inconclusive = small, poorly fitted or top-dose-only effect, or effect the other way; inactive = flat fitted curve, though single readings scatter.

Experiment: Nrf2 qHTS screen for inhibitors; note: nearly all actives have a fitted effect of over 60% in size
Settings: A549 ARE-Fluc reporter, luciferase luminescence, 18-24 h; series mostly up to 46 µM; activity change, negative = inhibition: at the top concentration
Outline: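 In this cell-based qHTS, ARE-driven firefly luciferase in A549 cells reports Nrf2 activity; the luminescent signal after BugLite lysis is the measured value, with a prior CellTiter-Fluor read for cell health.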
% is set by controls: 0 for no effect and ±100 for the full control effect; potency is the fitted concentration of half-maximal effect.

SMILES | activity change, negative = inhibition | Potency
O=C(NCc1cccs1)C1CCN(S(=O)(=O)c2ccc3c(c2)OCCO3)CC1 | 6.59% | –
Cc1ccc(-n2c(=O)c3cccnc3n2CC(=O)NCc2ccc(F)cc2)cc1C | -7.78% | –
COc1ccc(C(=O)NCc2ccc(Cl)cc2)cc1S(=O)(=O)N1CCCC1 | -19.1% | –
O=C(CCN1c2ccccc2Sc2ccccc21)Nc1ccccc1 | -4.56% | –
COc1ccc(N2CCN(C(=O)C3CCCN(C(=O)c4cc5sccc5n4C)C3)CC2)cc1 (stereo not drawn) | -16.8% | –
Cc1nn(CC(=O)O)c(=O)c2cc3cc(F)ccc3n12 | 1.3% | –
O=C(CSc1nnc2c(n1)[nH]c1ccccc12)NC1CCCCC1 | – | 3.66 µM (active)
Cc1sc(C2C(C#N)=C(N)N(c3cccc(Cl)c3)C3=C2C(=O)CCC3)cc1CN1CCOCC1 (stereo not drawn) | 24.2% | –
Cc1ccc(S(=O)(=O)n2nc(-c3ccc(Cl)cc3)nc2NCc2ccccc2)cc1 | 11.6% | –
Fc1ccc2[nH]c3c(N4CCN(Cc5ccc6c(c5)OCO6)CC4)ncnc3c2c1 | – | 10.3 µM (active)
CC1CC(C)CN(S(=O)(=O)c2ccc(C(=O)NN3CCOCC3)cc2)C1 (stereo not drawn) | -13.9% | –
CCOC(=O)/C(C#N)=C/c1ccc(N2CCCCC2)cc1 | 27.1% | –
O=C(OCCOc1ccccc1Cl)c1cc(S(=O)(=O)N2CCCCC2)ccc1N1CCOCC1 | – | 6.51 µM (active)
Cn1c(CNC(=O)c2ccco2)nnc1SCC(=O)N1CCN(c2ccccc2)CC1 | -11.5% | –
CCN(CC)CCNC(=O)Cn1ncc2c3ccccc3n(Cc3ccccc3C)c2c1=O | 6.67% | –
O=C(Nc1ccn(CCCNCc2ccc3[nH]ccc3c2)c(=O)n1)OCc1ccccc1 | -1.64% | –
CCCN(CC(=O)Nc1ccccc1C)C(=O)c1cc(=O)[nH]c2ccccc12 | 11.2% | –
CC(=O)c1c(C)[nH]c(C(=O)OCC(=O)NCCC(C)C)c1C | – | 11.6 µM (active)
CC(Sc1oc(-c2ccco2)nc1S(=O)(=O)c1ccc(Br)cc1)c1ccccc1 (stereo not drawn) | 8.26% [at 9.27 µM] | –
NC1=NOC(=O)C1C1CCCCC1 (stereo not drawn) | -7.5% | –
Cn1c(=O)n(C)c2cc(S(=O)(=O)Nc3ccc(F)cc3)ccc21 | – | 9.2 µM (active)
COc1ccc(CCNC(=O)c2ccc(CS(=O)(=O)c3ccc(Br)cc3)o2)cc1OC | – | 4.11 µM (active)
CCOc1ccc(S(=O)(=O)Nc2ccc3oc4c(c3c2)CC(C)CC4)cc1 (stereo not drawn) | -27.3% | –
COc1cc(/C=C/CNC[C@H]2O[C@@H](n3cnc(C(N)=O)n3)[C@H](O)[C@@H]2O)ccc1O | -6.54% | –
Cc1ccccc1N1CC(C(=O)Nc2ccc(S(=O)(=O)N3CCCC3)cc2)CC1=O (stereo not drawn) | -16.1% | –

SMILES | activity change, negative = inhibition | Potency
Cc1ccc(NC(=O)NC(C)c2c(-n3cccc3)sc(C)c2C)c(C)c1 (stereo not drawn) | – | 18.4 µM (active)
CN(C)c1ccc(-n2cccc2/C=C2/SC(=Nc3ccc(F)cc3)NC2=O)cc1 | -10.4% | –
C=CCOC(=O)C1=C(C)NC(C)=C(C(=O)OCC=C)C1c1cccs1 | – | 20.6 µM (active)
Cc1cc(=O)n2[nH]c(-c3cccc(Cl)c3)cc2n1 | 7.12% | –
O=C(NC(Nc1nc2ccc([N+](=O)[O-])cc2s1)(C(F)(F)F)C(F)(F)F)c1ccccc1 | – | 2.59 µM (active)
CCOc1ccccc1NC(=O)c1ccc2c(c1)CCN2S(=O)(=O)c1ccc(C)cc1 | 14.1% | –
CC(C)Cc1ccc(S(=O)(=O)N2CCN(C(=O)c3ccco3)CC2)cc1 | – | 18.4 µM (active)
COc1ccc(S(=O)(=O)Nc2cccc3c2O[C@H](CN(C)S(=O)(=O)c2ccc(OC)cc2)[C@@H](C)CN([C@H](C)CO)C3=O)cc1 | -25% | –
CC(C)(C)c1ccc(S(=O)(=O)Nc2ccc(O)c(Sc3nc4ccccc4s3)c2)cc1 | 1.33% | –
Cc1ccc(NC2=C(c3ccc(C(F)(F)F)cc3)C(=O)c3ccccc32)cc1F | -20.5% | –
Cc1ccc(Nc2c(-c3ccc(Cl)cc3)nc3sccn23)c(C)c1 | 11.2% | –
CCN(CC)CCN(C(=O)c1ccc(S(=O)(=O)N2CCOCC2)cc1)c1nc2cc3c(cc2s1)OCCO3 | 20.6% | –
O=C(c1ccc2c(=O)n(Cc3ccco3)c(=S)[nH]c2c1)N1CCCC1 | -26.7% | –
Cc1nn(-c2ccccc2)c(C)c1NC(=O)CCl | -1.19% | –
CCCn1c(NCc2ccc(N(CC)CC)cc2)nc2ccccc21 | 1.93% | –
O=C(CCn1ccc2cc(S(=O)(=O)N3CCCC3)ccc21)NCc1cccc(Cl)c1 | -6.98% | –
CC(=O)Nc1ccc(S(=O)(=O)N2CCN(S(=O)(=O)c3cccs3)CC2)cc1 | -12.1% | –
O=C(c1c(F)cccc1Cl)N1CCN(c2ccccn2)CC1 | 28.8% | –
O=C(CSc1nc2ccccc2c(=O)n1CCCO)N1CCc2ccccc21 | 11.1% | –
CCNC(=O)c1ccc(OCC(=O)Nc2ccc(F)cc2)c(OC)c1 | 8.83% | –
O=C(NCc1cccnc1)c1ccc(CS(=O)(=O)c2ccc(Br)cc2)o1 | – | 14.6 µM (active)
COc1ccc(-n2c(C)cc(C(=O)COC(=O)c3cc(OC)c(OC)cc3NC(=O)c3cccs3)c2C)cc1 | -0.74% | –
CCc1c(SCCC(=O)O)nc2ccccc2c1C | -7.59% | –
COc1ccc(N(C)S(=O)(=O)c2ccc3c(c2)CC(C)N3C(=O)C2CC2)c(OC)c1 (stereo not drawn) | -21.9% | –
CCOC(=O)c1ccc(NC(=O)c2nc[nH]c2C(=O)NCc2ccccc2)cc1 | -19.4% | –

SMILES | activity change, negative = inhibition | Potency
O=c1c2c(-c3ccccc3)ccnc2[nH]n1-c1ccccc1 | -2.93% | –
CC1CCCN(C(=O)CN2C(=O)c3ccccc3S2(=O)=O)C1 (stereo not drawn) | -11.1% | –
O=C(NCc1ccccc1CN1CCCC1)C1CCN(S(=O)(=O)c2ccc(Cl)cc2)CC1 | 13.4% | –
O=C(CN1C(=O)NC(Cc2ccccc2)(Cc2ccccc2)C1=O)NCC1CCCCC1 | – | 23.1 µM (active)
CN(C)c1ccc(Nc2c3c4c(cccc4n(C)c2=O)C(=O)c2ccccc2-3)cc1 | – | 8.2 µM (active)
Cn1c(=O)[nH]c(=O)c2c1nc(NCCc1ccccc1)n2Cc1ccc(F)cc1 | -17.7% | –
COc1cccc(/C=N/Nc2ccc(S(=O)(=O)Nc3ccccc3C(=O)O)cc2[N+](=O)[O-])c1O | -6.93% | –
Cc1ccc(CSc2nc3[nH]ncc3c(=O)[nH]2)cc1 | 2.03% | –
COc1ccc(NC(=O)CSC2=Nc3ccccc3C3=NC(CC(=O)NCc4ccccc4OC)C(=O)N23)cc1Cl (stereo not drawn) | 7.31% | –
COc1ccc(S(=O)(=O)N2CCCCCC2)cc1NC(=O)Cc1ccc(OC)c(OC)c1 | -5.21% | –
OC[C@@H]1O[C@H](n2cnc3c(SCc4ccccc4)ncnc32)[C@H](O)[C@H]1O | 20% | –
CCOC(=O)C1=C(CN2CCCCCC2)NC(=O)NC1c1cccc([N+](=O)[O-])c1 (stereo not drawn) | 21.8% | –
Clc1ccc(CSc2nncn3c2cc2occc23)cc1 | -25.8% | –
Cc1oc(C)c2c(=O)cc(-c3ccc4c(c3)OCO4)cc(OC(=O)c3ccc(Cl)cc3)c12 | 11.9% | –
Oc1ccc(-n2nnnc2SCc2c(F)cccc2Cl)cc1 | 2.72% | –
Cc1nn(-c2ccccc2)c(C)c1NC(=O)COC(=O)c1cc(Cl)ccc1O | -12.6% | –
Cc1cccc(S(=O)(=O)c2cn(Cc3ccccc3)c3cc(N4CCOCC4)c(F)cc3c2=O)c1 | -18.8% | –
COc1ccc(Cl)cc1C=CC=Nc1ccc(S(N)(=O)=O)cc1 | -33.7% | –
CCN1CCN(CCCNC(=O)c2ccc3c(c2)sc2nc(-c4ccc(OC)cc4)cn23)CC1 | -26% | –
COc1ccc2sc(-c3ccc(N(C)C)cc3)c(C#CCO)c2c1 | -17.9% | –
CC(C)(C)NC(=O)NC(=O)COC(=O)Cc1c(F)cccc1Cl | -0.296% | –
C#CCOCCOCCOCCNc1nc(N2CCN(C(=O)[C@H](CO)n3cc([C@@H](N)C(C)C)nn3)CC2)nc(N2CCN(C(=O)[C@H](CCC(=O)O)n3cc([C@@H](N)[C@H](C)CC)nn3)CC2)n1 | 10.7% | –
Cc1ccc(C)c(OCC(=O)Nc2sc3c(c2C#N)CCCC3)c1C | 3.03% | –
CCOc1ccc(N2C(=O)CC(N(CCc3ccc(OC)c(OC)c3)C(=S)Nc3ccccc3)C2=O)cc1 (stereo not drawn) | – | 23.1 µM (active)
CCCNS(=O)(=O)c1ccc(CCC(=O)N2CCCC2)cc1 | -0.614% | –

SMILES | activity change, negative = inhibition | Potency
Cc1nc2ccc(NC(=O)c3cccc(S(=O)(=O)N4CCOCC4)c3)cc2s1 | – | 18.4 µM (active)
O=C(NCCCN1CCOCC1)c1cn(-c2ccccc2)nc1-c1ccc(F)cc1 | -5.73% | –
CCOc1cc(/C=C(/C#N)c2ccc(Cl)cc2)cc(Cl)c1OCC(=O)O | – | 8.2 µM (active)
O=C(CCCn1c(SCC(=O)c2ccc(F)cc2)nc2ccccc2c1=O)NCc1ccco1 | – | 25.9 µM (active)
CCCOc1ccc(C(=O)Nc2ccc3oc(-c4cccc(Cl)c4Cl)nc3c2)cc1 | – | 5.8 µM (active)
Cn1nnnc1SCCCNCc1cccc(OCc2ccc(Cl)cc2)c1 | 16.4% | –
CCOC(=O)C1=C(C)NC(=S)NC1c1cccs1 (stereo not drawn) | 7.07% | –
CC(C)(c1ccccc1)c1ccc(OCCN)cc1 | 1.37% | –
O=C(NNC(=O)c1ccc(-c2ccccc2)cc1)Nc1ccccc1 | 26.6% | –
Cc1nc2nc(SCC(=O)N(Cc3ccccc3)C(C)C)nn2c(C)c1Cc1ccccc1Cl | 8.79% [at 9.27 µM] | –
CCOC(=O)c1c(C)[nH]c(C)c1S(=O)(=O)N1CCC(C(=O)Nc2ccc(C)c(Cl)c2)CC1 | -27.4% | –
COc1cccc(CNS(=O)(=O)c2ccc3c(c2)CC(C)N3C(C)=O)c1 (stereo not drawn) | -2.36% | –
Cc1nc(N2CCN(c3ccccn3)CC2)c2c(C)c(C(=O)Nc3ccc(F)c(Cl)c3)sc2n1 | – | 16.4 µM (active)
O=C(N/N=C/c1cccc([N+](=O)[O-])c1)c1ccncc1 | 1.68% | –
C[C@H](O)[C@@H]1C(=O)N2CCc3ccc(N4CCOCC4)cc3[C@@H]2C[C@@H]1N(C)C(=O)C(C)(C)C | -3.59% | –
CCN(CC)S(=O)(=O)c1ccc(NC(=O)c2cnc(C)cn2)cc1 | -2.49% | –
Cc1oc2ncnc(N3CCCCC3)c2c1C(=O)N1CCN(c2cccc(Cl)c2)CC1 | 5.11% | –
COC(=O)[C@]1(Cc2ccccc2)N[C@H](CN(C)S(=O)(=O)c2ccc(OC(F)(F)F)cc2)[C@@H]2C(=O)N(C)C(=O)[C@@H]21 | -14.7% | –
COc1cc(/C=C/C(=O)Nc2ccc(OC)c(S(=O)(=O)N3CCOCC3)c2)ccc1OCC#N | – | 9.2 µM (active)
CC[C@]1(C(=O)OC)[C@H]2C(=O)N(Cc3ccccc3)C(=O)[C@H]2[C@H]2CN=C(SCc3ccc(C#N)cc3)N21 | -2.24% | –
COc1cccc(CNC(=O)c2ccc3c(c2)N(Cc2ccc(C(F)(F)F)cc2)C(=O)c2ccccc2S3)c1OC | -2.78% | –
O=C(CNC(=O)c1ccccc1)OC(C(=O)Nc1cc([N+](=O)[O-])ccc1F)c1ccccc1 (stereo not drawn) | 17.1% | –
COc1ccccc1OCCNc1cc(N2CCOCC2)ccc1[N+](=O)[O-] | -5.26% | –
